The source of these data is the supplement of paper PMC6555819.

This assay deals with VDR:RXRa (NR concentration 270 nM, RXRa partner concentration 90 nM). The assay is described as follows: PBM binding z-score (relative to random genomic background probes); higher = stronger binding; sequences stand for … in GC…GCGATTGACAGCGTAGAATGAAGG
As for the experimental part:
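Protein-binding microarray (Agilent 4x180K custom design, double-stranded 60-nt probes: 5' GC cap, 34-nt variable region, 24-nt constant primer region; full probe sequence given). Purified or IVT nuclear receptor:RXRα heterodimers (3:1 NR:RXRα, mostly 270:90 nM) or homodimers were incubated for 1 h in PBS with 2% milk and no ligand, then detected with Alexa488 antibodies. Fluorescence from o1-orientation probes (~5 replicates averaged) was converted to z-scores against 500 random hg19 background probes. Variable regions are seed direct-repeat (DR0–DR5) sites, all their single-nucleotide variants and half-site ablations.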
TAGCCTAGGTCATTGGGCCAATATAGTACGCATC came in with a PBM binding z-score of 2.33. Sequence ATCTCTAGGAAAAGATAGTTCAGTGAATGCAAAT registered a PBM binding z-score of 0.581. Consider GCGACTGGGGCAAAGGAGGTTACCATAAGGTTGG, for which the PBM binding z-score was found to be 1.26.

The sequence GCATATAGGTAATAGAAGGTGAAAGTCCGATTGT displayed a PBM binding z-score of 0.0859.

The sequence GCTGCTAAGTCAACTGATGGTCAGCTAAAGCTCG had a PBM binding z-score of -0.619. The sequence AGAATGAGGTTATACGTAGATCACGGAAGAAAGT registered a PBM binding z-score of 1.61. With CGAACTAGTTCAGAACAGGACAGTGAAGGATGAT, the PBM binding z-score was -0.0284. With CAAACTAGGTCACGACAGGTCAAAGTCGAATGAC the figure was 6.07; with TCATATAGGTAAACGTGAAAGTCGAACGATATGA, 0.503. GTACCAAGGTGAATAGGACGTTGATGAGTAGGCG showed a PBM binding z-score of -0.357. For the sequence ACTCGGAGAACAAAGGTCAGAGCTACGCCAGTGA, the PBM binding z-score amounted to 2.77. TGATATAGGTAATACAGGTGAAAGTCGGCATCTA gave a PBM binding z-score of 0.523. For the sequence TCTCGGAGTACACGAAAGGTCAGAGCTCGACATC, the PBM binding z-score was 3.41. In turn, CGTCAAAGTTCAACCAAGGTAACGTAAAGCACGC returned a PBM binding z-score of 4.77. As for CCAGACAGGTGAGCAGGTAACTCAGCCTCGATTA, the PBM binding z-score was -0.287. For CCGACTGGGGTAAGGTTACCATAACGCACAGCCA, the PBM binding z-score was 0.525.

CAGCCCAGGTCAGGGCCAGTATAGGAGGAACGTT: the PBM binding z-score was determined as 0.803. Consider CCTCGGAGGACAAAAGGTCAGAGCTGTCCGCTTT, for which the PBM binding z-score turned out to be 3.17.

TAGCCTAGGTCATTGGGCCACTATAGTACGCATC had a PBM binding z-score of 2.23. Consider TCGAGTAGGTTACCAATGGGGCAGTCAGCTTTCT, for which the PBM binding z-score was -0.0931. In turn, ACTAGCAGGCCAAGGGTCACTAAAGATTAGTCCG gave a PBM binding z-score of 2.62. As for CAAACTAGGTCACCGGAAGGACAAAGTCCGCATG, the PBM binding z-score was 3.49.

Sequence CCTTACGGGTCACTGACAGGTTATAGTATTTGGA returned a PBM binding z-score of 3.85.

Consider CTACCAAGCTGAACAAGGTCGTTGATTACTATTC, for which the PBM binding z-score turned out to be 1.51. Sequence CCTAGTGGGCCAAAAAGGTCATTGATGCCGATAA displayed a PBM binding z-score of 4.82.

In turn, TCGAGTAGGTTAATCGGGGCATTCAGCCAACATA registered a PBM binding z-score of 3.59. With TCGAGTAGGTTAGGGGCATGCAGAATGGCGTCGA the figure was 0.195; with CAAACTAGGTCGCGAAAGGTCAAAGTCGAATGAC, 5.94.

Sequence TCATATAGGTAATACAGGTGTAAGTCGGCATCTA displayed a PBM binding z-score of 1.17. With AGAATGAGGTTGTTAAGATCAGGGAATTGCGGTC the figure was 0.496; with ACTATTAGTTGAGACTAGGGCAACCGATAGGTTG, -0.386. With AGAATGAGGTTATGCGTAGATCAGGGAAGAAAGT the figure was 1.15. With TCTCGTTGGTCAAAGGTCACACACTCGAAATGCG the figure was 5.25; with TCTTGTAGATCAGCATGTTAAGAAAGCTGGCCAA, 0.172; with TCGTATAGGTAAATGCTAGGTGAAAGTCCGATCT, 0.443. With CCGAGTAGGTTATAGGGCATTCAGGCAACGGTGA, the PBM binding z-score came out at 0.402. CGTCAAATTTCAAGGTAACGTAACAGAAAGCAGC returned a PBM binding z-score of 0.0191.

As to TTACCAAGGAGAGCTGAGGTCGTTGATCCAACTC, the PBM binding z-score came to 1.15. ACTAGCATGCCAAGTTTGGGTCACTCAAACAAAG returned a PBM binding z-score of 0.531. In turn, CCGACTGGGGCAAAGGGTACCATACTCAGTACGA displayed a PBM binding z-score of 0.4.
